# Source: PubChem BioAssay AID485364 (National Center for Advancing Translational Sciences (NCATS), 2010)
# The whole screen tested about 360,000 compounds, of which about 11,000 (3.1%) were called active. Another 4% or so got no clear call; they are omitted. Calls follow the shape of the dose curve; as a rule, active = well fitted inhibition curve with a large enough effect; inconclusive = small, poorly fitted or top-dose-only effect; inactive = no such curve, though single readings can be large or run the other way. The list comes from a sample in which actives are over-represented; it also holds similar structures and randomly drawn compounds. Entries that show only a call come without a potency.
# Molecular target: Schistosoma mansoni thioredoxin glutathione reductase (TGR) (UniProt Q962Y6)
# Assay: qHTS Assay for the Inhibitors of Schistosoma Mansoni Peroxiredoxins; also: nearly all actives have a fitted effect of over 60% in size
# Details: purified TGR, DTNB reduction, TNB absorbance 405 nm; series mostly up to 114 µM
# Method in brief: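 First, TGR (20 nM dispensed) and NADPH were mixed with compound. Second, a 15 min room-temperature incubation followed. Third, further NADPH and then DTNB were added to start the reaction. Finally, TNB absorbance was monitored kinetically.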
# Potency is read from the fitted curve at half-maximal effect.
row,SMILES,Potency
1,CCN(CCCNC(=O)Cn1ncc2c([nH]c3ccccc32)c1=O)c1cccc(C)c1,inactive
2,Cc1ccc2cccc(NC(=O)c3cccc4ccccc34)c2n1,inactive
3,CCN(CCCNC(=O)c1ccc(Sc2ccc(C)cc2)c(NC(C)=O)c1)c1cccc(C)c1,inactive
4,Cc1cc(C(=O)COC(=O)CNC(=O)c2ccc(F)cc2)c(C)n1Cc1ccco1,inactive
5,COc1ccc(NS(=O)(=O)c2ccc3oc(SCC(N)=O)nc3c2)cc1,inactive
6,CCOc1ccc(C(C)=O)cc1COC(=O)CNC(=O)c1cccs1,11.2 µM (active)
7,O=C(Nc1ccc(-c2nc3cc(NC(=O)c4ccccc4Cl)ccc3o2)cc1)c1ccccc1Cl,inactive
8,CNC(=S)N/N=C/c1ccc(N2CCOCC2)s1,28.2 µM (active)
9,CC1CCN(S(=O)(=O)c2ccc3c(c2)N(CC(=O)NCc2ccccc2Cl)C(=O)CO3)CC1,inactive
10,O=C(CSc1nc2ccccc2nc1Cc1ccccc1)N1CCCCC1,inactive
11,NS(=O)(=O)c1ccc(NC(=S)Nc2ccc(Br)c(Cl)c2)cc1,inactive
12,Cc1nc2nc(SCC(=O)N(Cc3ccccc3)C(C)C)nn2c(C)c1Cc1ccccc1Cl,inactive
13,Cc1c(Cl)cnc(NC(=O)COC(=O)c2ccc(S(=O)(=O)NCc3ccco3)cc2)c1Cl,28.2 µM (active)
14,CCc1c(C)sc(NC(=O)C2c3ccccc3Oc3ccccc32)c1C(=O)OC(C)C,inactive
15,CCc1ccccc1N(C)C(=O)C1CCCN(c2ncnc3onc(-c4ccc(F)cc4)c23)C1 (stereo not given),inactive
16,COc1cccc(NC(=O)C(=O)NCC(c2ccc3c(c2)OCO3)N2CCN(C)CC2)c1 (stereo not given),inactive
17,COCCNC(=O)CSc1nc(-c2ccccc2)[nH]c1-c1ccc(C)cc1,inactive
18,Cn1nc(-c2ccccc2)c(CO)c1Sc1ccccc1,inactive
19,CCCCn1c(N)c(N(CC)C(=O)/C=C/c2ccco2)c(=O)[nH]c1=O,22.4 µM (active)
20,CCCSc1ncc(Cl)c(C(=O)Nc2c(C(=O)Nc3ccccc3)oc3ccccc23)n1,inactive
21,Cc1cc(C)c(C#N)c(SCc2[nH]nc3c2C(c2ccccc2)C(C#N)=C(N)O3)n1 (stereo not given),22.4 µM (active)
22,O=C(NCc1ccccn1)c1ccc2nc(-c3ccco3)c(-c3ccco3)nc2c1,0.891 µM (active)
23,COc1ccc(-c2[nH]nc3c2C(c2ccncc2)C(C#N)=C(N)O3)cc1 (stereo not given),inactive
24,Nc1nc(Sc2ncccc2[N+](=O)[O-])n[nH]1,inactive
25,Cc1ccc(NC(=O)c2nc(S(=O)(=O)Cc3cccc(C)c3)ncc2Cl)cc1,12.6 µM (active)

row,SMILES,Potency
1,O=C(CSCc1cnn(-c2ccccc2)c1-n1cccc1)NCc1ccc(Cl)cc1,inactive
2,CCOc1ccc(C(=O)c2cn(Cc3ccccc3OC)c3ccc(F)cc3c2=O)cc1,inactive
3,CCCCCC(O)(CCN1CCCCC1)c1ccccc1 (stereo not given),31.6 µM (active)
4,COc1ccc(S(=O)(=O)/N=C2\C=C(NS(=O)(=O)c3ccccc3)C(=O)c3ccccc32)cc1,35.5 µM (active)
5,Cc1ccccc1CNC(=O)C(=O)NCC(c1cccs1)S(=O)(=O)c1cccs1 (stereo not given),25.1 µM (active)
6,Cc1c(NC(=O)Nc2ccc(F)c(Cl)c2)c(=O)n(-c2ccccc2)n1C,inactive
7,COc1cc(C2c3c(oc4ccccc4c3=O)C(=O)N2c2nc(C)c(C)s2)ccc1O (stereo not given),inactive
8,Cc1c(Cl)cccc1NC(=O)C1CCCN(c2ncnc3onc(C)c23)C1 (stereo not given),inactive
9,COc1ccccc1OCC(=O)Nc1nnc2n1CCS2,inactive
10,COc1cccc(S(=O)(=O)NCc2ccc(C(=O)NCc3ccccn3)cc2)c1,inactive
11,CC(C)c1ccc2oc(-c3cc(NC(=O)c4cccs4)ccc3Cl)nc2c1,inactive
12,COc1ccc(-c2nc3c4ccccc4n(CC(=O)Nc4ccc(C(C)=O)cc4)c(=O)n3n2)cc1,inactive
13,CCOc1ccccc1NC(=O)NC1CCCCCCC1,inactive
14,Cn1c(-c2ccc(F)cc2)cnc1SCC(=O)NNC(=O)Cc1ccccc1,inactive
15,O=S(=O)(c1ccc(Br)cc1)c1nc(-c2ccccc2)oc1NCc1cccnc1,inactive
16,NS(=O)(=O)c1ccc(NC(=S)NC(=O)c2cccc(Br)c2)cc1,15.8 µM (active)
17,O=C(CCS(=O)(=O)c1ccccc1Cl)Nc1ccc(S(=O)(=O)Nc2ncccn2)cc1,14.1 µM (active)
18,CCc1ccc2oc(-c3ccc(N)cc3)nc2c1,inactive
19,COC(=O)c1scc(-c2ccccc2)c1S(=O)(=O)Nc1ccccc1,inactive
20,CCC1CCCCN1C(=O)Cn1c(=O)n(CCCCCC(=O)NCc2ccccc2)c(=O)c2sccc21 (stereo not given),inactive
21,COc1cc(NS(=O)(=O)c2ccc(NC(=O)c3ccc(S(=O)(=O)N4CCCCC4)cc3)cc2)ncn1,inactive
22,COc1ccc(C)cc1NC(=O)C(=O)NCCc1sc(-c2cccc(C)c2)nc1C,inactive
23,Cc1ccccc1CN1CCNC(=O)C1CC(=O)NCCC1=CCCCC1 (stereo not given),inactive
24,CCC1CCCCN1S(=O)(=O)c1ccc(NC(=O)c2cc(=O)c3ccccc3o2)cc1 (stereo not given),inactive
25,Cc1ccc(CNS(=O)(=O)c2ccc(C(=O)N(C)C)s2)cc1,inactive

row,SMILES,Potency
1,COc1ccc(C2C3=C(CCCC3=O)N(CC(=O)O)C3=C2C(=O)CCC3)cc1,inactive
2,CC(CCCc1ccccc1)NC(=O)c1nn(-c2ccc(Cl)cc2)nc1CO (stereo not given),inactive
3,CC1CCCN(c2cc3c(cc2F)c(=O)c(S(=O)(=O)c2cccc(Cl)c2)cn3Cc2ccccc2)C1 (stereo not given),inactive
4,Cc1ccc(NC(=O)CSc2nc3c([nH]c4ccccc43)c(=O)n2-c2ccccc2)c(C)c1,inactive
5,CC1Cc2cc(S(=O)(=O)CCC(=O)NCc3ccc(Cl)cc3)ccc2N1C(=O)C1CC1 (stereo not given),inactive
6,COc1ccc(-n2c(SCC(=O)NCc3ccco3)nnc2-c2c[nH]c3ccccc23)cc1,inactive
7,CN(C)/C=C1\C=C(c2ccccc2)OC1=O,22.4 µM (active)
8,Cc1cc(NS(=O)(=O)c2ccc(NC(=O)c3cccnc3)cc2)nc(C)n1,inactive
9,O=C(CSc1nccn1C1CCCC1)Nc1cc(C(F)(F)F)ccc1Cl,inactive
10,CCOC(=O)c1ccc(-c2ccc(/C=C(\C#N)C(=O)Nc3ccc(C)cc3)o2)cc1,inactive
11,COC(=O)c1cccc(N(C(=O)c2ccco2)C(C(=O)NC2CCCC2)c2ccco2)c1 (stereo not given),44.7 µM (active)
12,Oc1ccc(-c2nc3ccc(Cl)cn3c2Nc2ccc3c(c2)OCO3)cc1,inactive
13,COc1cccc(NC(=O)CN2CCN(CC(=O)Nc3ccccc3Cl)CC2)c1,inactive
14,Cc1ccc2oc(C(=O)Nc3ccc(S(=O)(=O)N4CCCCCC4)cc3)cc(=O)c2c1,inactive
15,Cc1ccc(N2C(=O)C3C4C=CC(CC4)C3C2=O)cc1Cl (stereo not given),25.1 µM (active)
16,CCc1cccc(CC)c1NC(=S)NCc1ccc2[nH]c(C)cc2c1,inactive
17,CCOC(=O)Nc1ccc2c(c1)N(C(=O)CCCl)c1ccccc1[S@]2=O,14.1 µM (active)
18,O=C(Nc1ccc(N2CCOCC2)cc1)c1ccc2c(c1)OCO2,inactive
19,CC1Cc2cc(S(=O)(=O)CCC(=O)Nc3ccc(F)c(Cl)c3)ccc2N1C(=O)C1CC1 (stereo not given),inactive
20,CCOc1ccc(CNC(=O)Cn2cc3c(n2)-c2c(oc(C(=O)N4CCCC4)c2C)CC3)cc1,inactive
21,COc1ccccc1CCNC(=O)C(=O)NCCC1CCCCN1S(=O)(=O)c1cccs1 (stereo not given),inactive
22,COc1cc(NC(=O)c2cc(C3CC3)nc3c2c(C)nn3-c2ccccc2)cc(OC)c1,inactive
23,COc1ccc(-c2ccc(CCC(=O)O)n2-c2ccc(O)cc2)cc1,39.8 µM (active)
24,COc1ccc(S(=O)(=O)Nc2cc3c(C(=O)OC(C)C)c(C)oc3c3ccccc23)cc1,inactive
25,COc1ccc(-c2nc(CS(=O)(=O)CC(=O)NCc3cccc(Br)c3)c(C)o2)cc1,inactive

row,SMILES,Potency
1,O=C(CSc1nc2c(c(=O)[nH]1)CN(Cc1ccc3c(c1)OCO3)CC2)Nc1cc(F)ccc1F,inactive
2,CCOC(=O)c1cnc(COc2ccccc2Cl)[nH]c1=O,inactive
3,Cc1cc(C)c(/C=C/c2onc(C)c2S(=O)(=O)N2CCC(C(=O)Nc3ccc(Cl)cc3C)CC2)c(C)c1,inactive
4,CCOc1ccc(CCNC(=O)c2c(C)oc3ncn(C)c(=O)c23)cc1,inactive
5,O=C(Nc1ccc(S(=O)(=O)Nc2ncccn2)cc1)c1cncc(Br)c1,inactive
6,Nc1nc(SCC(=O)Nc2ccc(Cl)c([N+](=O)[O-])c2)n[nH]1,inactive
7,CCOc1ccccc1CNC(=O)C1CCCN(S(=O)(=O)c2ccc3c(ccn3C)c2)C1 (stereo not given),inactive
8,Cc1cc(C)c2oc(-c3cccc(NC(=O)c4cccc(F)c4)c3C)nc2c1,inactive
9,CCN(CC)c1ccc(NC(=O)CN2CCN(CC(=O)Nc3ccc(Cl)cc3)CC2)cc1,inactive
10,CCOc1ccc(-c2nc(C)sc2CC(=O)O)cc1,inactive
11,COc1ccc(CNc2nc(-c3ccccc3)nn2C(=O)c2ccccc2OC)cc1,inactive
12,O=C(CSc1nnc(CNC(=O)c2ccccc2)n1-c1ccc(F)cc1)Nc1ccccc1F,inactive
13,Cc1ccc(-c2noc(-c3nnn(-c4cccc(C(F)(F)F)c4)c3N)n2)cc1,inactive
14,COc1ccccc1N1CCN(S(=O)(=O)CCNC(=O)COc2ccc(F)cc2)CC1,inactive
15,COc1cccc(OCC(=O)NNC(=O)c2cnccn2)c1,inactive
16,O=C(c1ccc(C(F)(F)F)cc1)N1CCC(c2nc(-c3ccc(S(=O)(=O)N4CCCC4)cc3)no2)CC1,inactive
17,CC(C)c1c(O)nc(SCCOc2ccc(Cl)cc2)[nH]c1=O,inactive
18,CCOc1ccccc1-n1c(SCC(=O)NCc2ccco2)nnc1-c1ccncc1,44.7 µM (active)
19,Cc1occc1C(=O)NNC(=S)NCC(C)C,inactive
20,O=C(Cn1cnc2c(oc3ccccc32)c1=O)Nc1ccc(OC(F)(F)F)cc1,inactive
21,CCOC(=O)N1CCN(C(c2cccnc2)c2ccc3cccnc3c2O)CC1 (stereo not given),0.316 µM (active)
22,CCc1ccc(CCC(=O)Nc2ccc(S(N)(=O)=O)cc2)o1,50.1 µM (active)
23,O=C(c1ccco1)n1nc(-c2ccc(Cl)cc2)nc1NCc1ccccc1,inactive
24,CCOc1ccc2oc(=O)cc(CN3CCN(C(=O)c4ccc(F)cc4)CC3)c2c1,inactive
25,CCOC(=O)c1c(C)oc2nc(C)nc(N3CCN(c4ccc(OC)cc4)CC3)c12,inactive
